Screens deposited in PubChem by National Center for Advancing Translational Sciences (NCATS).
An excerpt weighted towards active compounds, which were near 2.7% of everything screened.
LDHA inh: inhibitors of human lactate dehydrogenase A; purified LDHA, NADH/diaphorase-resazurin fluorescence; active compounds read low; activity change, % (values are at about 110 or 230 µM); 480,000 compounds, 0.15% hits; AID 1347041; P00338; in the data active means activity change below about -30%; inconclusive means mostly about -25% to -30%;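 further: plate controls were DMSO wells for no effect and wells without enzyme for full effect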
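Resorufin fluorescence (ex540/em590), read at 0 and 20 min after diaphorase/resazurin addition, reports the NADH left after a 5 min room-temperature reaction of 2 nM human LDH5 with 0.06 mM NADH and 0.2 mM pyruvate.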
12-LOX inh: ALOX12 (human) lipoxygenase inhibition; P18054; purified 12hLO, xylenol orange hydroperoxide absorbance; Potency, µM (highest dose often 108 µM), inactives show at the highest dose activity change, negative = inhibition, usual class: inhibitors; 580,000 compounds, 1.1% hits; AID 1671190; further: potency means the concentration at half of the fitted maximal effect; on the % scale 0 is the no-effect control and ±100 the full control effect
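Purified human 12hLO at 150 nM in 25 mM Hepes, 0.01% Triton X-100, pH 7.0, preincubated 15 min at room temperature with compound. Reaction started with 40 uM arachidonic acid, 30 min at room temperature. Hydroperoxide measured by Fe-xylenol orange, 573/405 nm absorbance ratio.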
A549 tox: counter-screen for Nrf2 inhibitors: cytotoxicity in A549 cells; 390,000 compounds, 0.16% hits; Potency, µM (top dose mostly 46 µM), for the others: at the top dose activity change, negative = cytotoxicity, hits mostly inhibitors; A549 ARE-Fluc cells, CellTiter-Fluor viability, 18-24 h; further: potency means the concentration at half of the fitted maximal effect; on the % scale 0 is the no-effect control and ±100 the full control effect
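A549 ARE-Fluc cells in 5% FBS OPTI-MEM, 5000 cells/well, rested 2 h then exposed to compounds in concentration-response for 18-24 h at 37 °C. Viability by CellTiter-Fluor fluorescence (Ex 405/Em 525) after 30 min; luciferase luminescence (BugLite, 15 min, RT) read afterwards.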
Nrf2 activator: Nrf2 pathway activation | AREc32 ARE-luciferase reporter (MCF7-derived line), luminescence, 24 h | Potency, µM (highest dose often 46.1 µM), for the others: at the top dose activation, hits mostly activators | 410,000 compounds, 0.31% hits; further: potency means the concentration at half of the fitted maximal effect; % of control where 0% means no effect; nearly all actives have a fitted effect of over 65% in size
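Steps: seed AREc32_Fluc cells (1000/well, 5% FBS OPTI-MEM); incubate overnight at 37 deg C; add 23 nL compound; incubate 24 hr; add Steady-Glo; hold 30 min RT; read luminescence.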
Nrf2 inh: blocks Nrf2 signaling. A549 ARE-Fluc reporter, luciferase luminescence, 18-24 h. 360,000 compounds, 2.1% hits. Potency, µM (series often up to 46 µM), without a hit: at the top dose activity change, negative = inhibition, actives largely listed as inhibitors; further: potency means the concentration at half of the fitted maximal effect; on the % scale 0 is the no-effect control and ±100 the full control effect; nearly all actives have a fitted effect of over 60% in size
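Nrf2 function is reported as luminescence of an ARE-controlled luciferase in A549 cells. Compounds were tested at several concentrations, and a CellTiter-Fluor read on the same wells flagged cytotoxicity.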
IDH1 R132H inh: inhibitors of human mutant IDH1 R132H | IDH1-R132H enzyme, NADPH consumption, diaphorase/resazurin fluorescence | Potency, µM (highest dose often 76.6 µM), inactives show at the highest dose activity change, negative = inhibition, hits mostly inhibitors | 390,000 compounds, 0.093% hits; further: potency means the concentration at half of the fitted maximal effect; on the % scale 0 is the no-effect control and ±100 the full control effect; nearly all actives have a fitted effect of over 65% in size
Target sequence (O75874 whole entry R132H, stated change not applied): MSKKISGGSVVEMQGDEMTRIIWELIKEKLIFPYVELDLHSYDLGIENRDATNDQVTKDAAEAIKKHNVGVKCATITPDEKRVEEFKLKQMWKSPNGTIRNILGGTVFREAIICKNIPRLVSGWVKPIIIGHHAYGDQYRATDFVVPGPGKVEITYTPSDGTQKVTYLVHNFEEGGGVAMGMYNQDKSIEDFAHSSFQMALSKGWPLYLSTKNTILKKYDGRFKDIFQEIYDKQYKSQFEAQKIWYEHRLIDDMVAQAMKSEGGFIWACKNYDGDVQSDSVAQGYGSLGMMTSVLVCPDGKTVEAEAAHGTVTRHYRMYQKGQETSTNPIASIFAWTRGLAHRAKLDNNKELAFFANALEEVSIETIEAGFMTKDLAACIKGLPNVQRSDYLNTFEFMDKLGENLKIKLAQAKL
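IDH1-R132H (0.5 ug/mL dispensed) in pH 7.5 Tris buffer was preincubated 30 min with compound, then given a substrate mix of 0.016 mM NADPH and 2 mM alpha-KG for 80 min at room temperature; remaining NADPH was read by diaphorase/resazurin fluorescence.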
* = called active by the depositor; i = inactive; ? = inconclusive; . = not tested or not shown; [ ] = remark or other dose. Unless noted, the call rests on the fitted dose curve; in most records, active means well fitted curve in the direction sought with a large enough effect; inconclusive means small, poorly fitted or top-dose-only effect, or another doubt; inactive means no such curve, though single readings can be large; an effect the other way counts as inactive or inconclusive.

SMILES	LDHA inh	12-LOX inh	A549 tox	Nrf2 activator	Nrf2 inh	IDH1 R132H inh
COc1cc(-c2nc3ccccc3s2)ccc1O	-10	?	-8%	6.3µM*	18µM*	-20%
CC(C)Sc1nc(N2CCOCC2)c2c3c(sc2n1)COC(C)(C)C3	1	-17%	.	0%	15µM*	0%
COc1ccc(-c2cn3c(n2)CO[C@@H](CNS(C)(=O)=O)C3)cc1	.	29%[176 µM]	.	.	.	.
CCCCCc1ccc(OCCCC[n+]2ccc(C)cc2)c(CCCCC)c1	-1	?	-19%	-2%	10µM*	-7%
Cc1noc(-c2ccc3c(c2)OCO3)c1C(=O)NCCSCc1ccccc1	.	20µM*	.	.	.	.
Cc1ccc(S(=O)(=O)N2CCOC2CNC(=O)C(=O)NCCc2ccccc2)cc1 (stereo not given)	-1	0%	0%	3%	-29%	5%
c1csc(-c2nc(-c3ccc(-c4ccon4)s3)no2)c1	-4	0%	2%	5.6µM*	?	0%
Cc1ccn2c(-c3csc(NCc4ccccc4)n3)c(C)nc2c1	11	11µM*	?	6%	26µM*	1%
COCCCNC(=O)c1ccc(-n2c(-c3ccccc3)cc3c2CCCC3)cc1	6	?	2%	13µM*	-10%	-6%
Cc1ccc(N2C(=O)CSC23C(=O)Nc2ccccc23)cc1Br (stereo not given)	6	3%	.	.	.	.
CNC(=S)N/N=C/c1ccc(SC)cc1	1	14µM*	.	.	.	.
Clc1ccc(OCc2nnc(SCc3nc4ccccc4[nH]3)n2Cc2ccco2)cc1	0	-19%	?	3%	18µM*	-1%
CN1c2ccccc2C(C)(C)C12C=Cc1cc(O)ccc1O2 (stereo not given)	17	?	?	12%	21µM*	-4%
C/C(=N\NC(=S)Nc1ccc(F)cc1)c1ccc2c(c1)OCCO2	-2	35µM*	-4%	6%	10%	-1%
CC(=O)c1cccc(NC(=O)Nc2ccc3c(c2)N(C)C(=O)CS3)c1	-11	-25%	-1%	0%	13µM*	6%
CCOc1ccccc1NC(=O)c1nn(-c2ccc(OC)cc2)ccc1=O	3	4%	.	.	.	.
COc1ccc(NC(=O)c2ccco2)cc1NC(=O)c1ccco1	1	0%	-10%	3%	13%	8%
COC(=O)CSc1n[nH]c(=S)s1	1	?	2%	2%	-27%	6%
COC(=O)C1=C(O)/C(=C\c2ccc(CNS(=O)(=O)c3ccc(Cl)cc3)o2)N=C1C	23	50µM*	-4%	0%	11%	-5%
Cc1ccc(-c2csc(N3CCC(NS(=O)(=O)c4ccc5c(c4)OCCO5)CC3)n2)cc1	-18	-25%	?	7%	15µM*	0%
S=c1sscc1-c1ccccc1	-1	5.6µM*	-8%	4%	?	-2%
N#C/C(=C/c1ccccc1)C(=O)Nc1ccc(N2CCOCC2)cc1	13	2.5µM*	.	.	.	.
CCC1(c2ccccc2)NC(=S)N(c2cccc(C)c2C)N1 (stereo not given)	0	25µM*	-3%	0%	1%	0%
Cc1[nH]c2ccc(-c3nnc(SCC(=O)c4ccc(F)cc4)o3)cc2c1C	-10	-7%	-3%	0%	?	1%
O=C(C1CCN(S(=O)(=O)c2cccc3nsnc23)CC1)N1CC=C(c2ccccc2)CC1	7	0%	-7%	2%	?	16%
SMILES	LDHA inh	12-LOX inh	A549 tox	Nrf2 activator	Nrf2 inh	IDH1 R132H inh
COc1cc(/C=C2\SC(=Nc3ccccc3)NC2=O)cc(Cl)c1O	9	?	?	7%	23%	0%
OC1CCOC2(CCN(Cc3ccc(OC(F)(F)F)cc3)CC2)C1 (stereo not given)	.	8%	.	.	.	.
CC1(c2ccccc2)N(Cc2cccnc2)C(=O)OC12CCN(Cc1ccccc1O)CC2 (stereo not given)	.	44%	.	.	.	.
CCc1ccccc1N1CC(c2nc3ccccc3n2CCC2CCCCC2)CC1=O (stereo not given)	-4	28µM*	?	-5%	?	7%
Cc1ccc(COC(=O)c2nn(C)c(=O)c3ccccc23)cc1	-6	-2%	-15%	6%	23µM*	7%
O=C(NCc1ccccc1Cl)C(=O)Nc1cccc(O)c1	4	-27%	.	.	.	.
O=C(OCC(=O)N1CCCC1=O)c1cc(-c2cccs2)nc2ccccc12	-1	?	.	.	.	.
CCOC(=O)Cn1c(=O)c2c3c(sc2n(CCCN(C)C)c1=O)CCCC3	2	-32%	.	.	.	.
NC(=O)c1cccc(-c2cc3c(cn2)CN(Cc2ccccc2)CCN3)c1	.	15%[176 µM]	.	.	.	.
Cc1nc2ccc(NS(=O)(=O)c3cccc([N+](=O)[O-])c3)cc2s1	5	-37%	-12%	8%	18µM*	0%
O=C(Nc1ccc(-c2nc3cc(Cl)ccc3o2)cc1)c1cc(Br)ccc1Cl	-13	3%	-1%	4%	9%	-15%
COc1cccc(N(C(=O)c2cnccn2)C(C(=O)NC2CCCCC2)c2ccc(Cl)cc2)c1 (stereo not given)	-1	27%	-21%	3%	-14%	-6%
O=C(Nc1ccc(NC(=O)c2ccc(Cl)cc2Cl)cc1)c1cccs1	-14	?	2%	2%	-19%	-4%
CCc1nc(C)cn1S(=O)(=O)c1cc(F)ccc1OC	-4	-7%	0%	0%[9.22 µM]	0%	-7%
Cc1ccc(NC(=O)c2ccc(F)c(S(=O)(=O)N3CCOCC3)c2)cc1F	-1	-25%	-23%	2%	13µM*	-1%
Cc1cccn2c(=O)c3cc(C#N)c(=NC(=O)c4ccccc4)n(Cc4ccco4)c3nc12	0	7.1µM*	-19%	6%	?	-1%
Cc1ccc2c(CC(=O)Nc3ccc(S(=O)(=O)N4CCCC(C)C4)cc3)coc2c1 (stereo not given)	3	2%	-8%	1%	21µM*	-15%
COC(=O)C(C)Sc1n[nH]c(=S)s1 (stereo not given)	0	?	2%	0%	-6%	5%
O=C(CCc1c[nH]c2ccccc12)NCC(F)(F)F	1	?	.	.	.	.
COc1cc(OC)c(OC)cc1CN1CCN(Cc2ccc(SC)cc2)CC1	-30*	-24%	1%	1%	-13%	5%
